Compound activity (PubChem BioAssay)
LANA DNA inh: blocks KSHV LANA C-terminal domain binding to DNA; MBP-C-LANA/FAM-LBS DNA binding, fluorescence polarization; inhibition, % at 9 µM; 340,000 tested, 0.078% active;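 active = highest replicate inhibition at or above 60% at 9 µM, even if other replicates fall short; inactive = all replicates below 60% inhibition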
RTF Ca sens inh: cardiac RTF calcium desensitization. 340,000 tested, 0.12% active. P19429+P45379. inhibition, % at 7.15 µM. IANBD-labeled cardiac RTF, Ca2+ fluorescence;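 active = inhibition above the mean inhibition of all tested compounds plus 3 SD, cut at about 17% in these data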;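 note: assay run at fixed EC70 calcium of 1.6 mM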
E coli Lon inh: E. coli protease La inhibition; 360,000 tested, 0.42% active; P0A9M0; AID 602123; purified E. coli Lon protease, fluorescence polarization; inhibition, % at 7.94 µM; in the data active = inhibition above about 13%, passing the limit was not always enough
Keap1-Nrf2 PPI: inhibitors of human Keap1-Nrf2 protein-protein interaction | Q14145 | 340,000 tested, 0.15% active | inhibition, % at 9.4 µM | Keap1 Kelch-Nrf2 peptide fluorescence polarization, 1536-well; in the data active = inhibition above about 12%;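 note: human Keap1 Kelch domain with fluorescein labeled Nrf2 9mer peptide probe; higher means more block of Keap1 binding to Nrf2 peptide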
Target sequence (Q14145 whole entry, looked up, the tested form may be a part): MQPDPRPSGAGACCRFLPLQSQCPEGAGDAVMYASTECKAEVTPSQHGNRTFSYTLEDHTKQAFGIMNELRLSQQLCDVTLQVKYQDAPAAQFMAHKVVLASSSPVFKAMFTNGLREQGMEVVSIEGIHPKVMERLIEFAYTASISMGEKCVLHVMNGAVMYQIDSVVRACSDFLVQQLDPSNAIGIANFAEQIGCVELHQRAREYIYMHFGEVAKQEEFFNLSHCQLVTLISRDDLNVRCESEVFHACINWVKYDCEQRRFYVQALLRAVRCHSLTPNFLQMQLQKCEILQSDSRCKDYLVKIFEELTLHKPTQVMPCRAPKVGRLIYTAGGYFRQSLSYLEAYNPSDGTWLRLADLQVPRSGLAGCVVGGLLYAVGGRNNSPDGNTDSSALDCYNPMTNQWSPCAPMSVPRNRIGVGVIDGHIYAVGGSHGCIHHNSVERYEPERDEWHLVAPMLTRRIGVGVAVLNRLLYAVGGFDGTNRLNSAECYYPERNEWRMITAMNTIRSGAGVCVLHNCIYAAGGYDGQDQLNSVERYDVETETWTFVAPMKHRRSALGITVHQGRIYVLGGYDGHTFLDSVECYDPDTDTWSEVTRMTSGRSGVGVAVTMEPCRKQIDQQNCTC
EBV gp42 block: blocks Epstein-Barr virus glycoprotein 42 binding. inhibition, % (tested at 21.74 µM). Fluorescence polarization binding assay, mP read-out. 220,000 tested, 0.42% active. AID 1085; in the data active = inhibition above about 50%
RTF Ca sens act: cardiac RTF calcium sensitization. P19429+P45379. IANBD-labeled TnC RTF fluorescence at EC20 calcium; 0% EC20 calcium, 100% full calcium. 340,000 tested, 0.24% active. activation, % at 7.2 µM;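 active = activation above the mean over all tested compounds plus 3 SD, cut at about 30% in these data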;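 note: rise in fluorescence read as greater calcium sensitivity of cardiac thin filaments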
RTF inh confirm: cardiac RTF calcium sensitivity inhibition, confirmation | shares compounds with RTF Ca sens inh | reconstituted cardiac thin filaments, calcium sensitivity fluorescence | inhibition, % at 7.15 µM | 360 tested, 8% active | AID 504635; in the data active = inhibition above about 18%
A number is an active result; n = inactive; x = not tested or not shown; ! = repeats disagree. The list is not random: actives were taken first. Their share in the collection is about 0.98%.

SMILES | LANA DNA inh | RTF Ca sens inh | E coli Lon inh | Keap1-Nrf2 PPI | EBV gp42 block | RTF Ca sens act | RTF inh confirm
O=C(O)c1ccc2c(c1)[C@@H]1C=CC[C@@H]1[C@H](c1ccccn1)N2 | 98 | 86 | n | n | x | n | 22
COc1ccc(Cl)cc1CC=NNC(=O)c1ccncc1 | n | n | n | n | x | n | x
O=C(CN1C(=O)/C(=C2\SC(=S)N(CCS(=O)(=O)O)C2=O)c2ccccc21)Nc1cccc(Br)c1 | n | 30 | n | n | x | n | n
CC1CCCCN1C(=O)Cn1cnc2cc([N+](=O)[O-])ccc2c1=O (configuration not stated) | n | 18 | n | n | n | n | n
O=C(CN1CCN(c2ccccn2)CC1)Nc1cccc(Br)c1 | n | n | n | n | x | n | x
COc1cc(/C=N/NC(=O)c2cc(-c3ccco3)nc3ccccc23)cc(OC)c1O | n | n | n | n | n | n | x
CC1=C(C(=O)N2CCOCC2)CC(CC(=O)NCc2ccco2)C(=O)N1CCC1=CCCCC1 (configuration not stated) | x | x | n | x | x | x | x
CCN(CC)c1ccc(C(=C2C=CC(=[N+](CC)CC)C=C2)c2ccc(N(CC)CC)cc2)cc1 | n | 23 | n | n | x | n | n
COc1ccc([N+](=O)[O-])cc1NC(=O)CSc1nncn1-c1ccccc1 | n | 19 | n | n | n | n | n
NCCNC(=O)Cc1ccc(NC(=O)Cc2ccc(Nc3ncnc4c3ncn4[C@@H]3O[C@H](CO)[C@@H](O)[C@H]3O)cc2)cc1 | n | 23 | n | n | x | n | n
Cc1cc(OCCCC(=O)NC2=NCCS2)ccc1Cl | n | 17 | n | n | n | n | n
O=C(CSc1nc(-c2ccccc2)nc2c1Cc1ccccc1O2)Nc1ccc(C(=O)O)cc1 | n | 20 | n | n | 87 | n | n
O=C(N/N=C/c1cccc(F)c1)c1cc(-c2ccco2)nc2ccccc12 | n | 17 | n | n | 66 | n | n
O=C(CSc1nc(-c2ccccc2)nc2ccccc12)Nc1cccc(C(=O)O)c1 | n | x | n | n | n | x | x
O=C(O)c1ccc2c(c1)C(=O)/C(=C\c1ccco1)C2=O | 70 | 20 | n | n | n | n | n
CCN(CC)C(=O)Cn1c(=O)n(C)c2ccccc21 | n | n | n | n | n | n | x
CCCNC(=O)CSc1nccn1Cc1ccc(OC)cc1 | n | 18 | n | n | n | n | n
O=C(C1CCCN(S(=O)(=O)c2cccc3nsnc23)C1)N1CCCCCC1 (configuration not stated) | n | 17 | n | n | n | n | n
c1ccc(-c2noc(C34CC5CC(CC(C5)C3)C4)n2)nc1 | n | 18 | n | n | n | n | n
COCCOC(=O)/C(=C/c1ccc(OC(=O)c2ccccc2)cc1)C(C)=O | n | 25 | n | n | n | n | n
CCCc1nc2ccc(C)cn2c1Cc1ccccc1C(F)(F)F | x | x | n | x | x | x | x
CC(=O)C1=C(C)NC(SCC(=O)c2ccc(F)cc2)=C(C#N)C1CC(C)C (configuration not stated) | n | 19 | n | n | n | n | n
COc1ccc(C(=NNc2ccccc2C(=O)O)c2ccc(OC)cc2)cc1 | n | 17 | n | n | n | n | n
Cc1c2cnccc2c(C)c2c1oc1ccccc12 | n | n | n | n | x | n | x
CC/C(=C(\c1ccc(O)cc1)c1ccc(OCCN(C)C)cc1)c1ccccc1 | n | 18 | n | n | n | n | n
SMILES | LANA DNA inh | RTF Ca sens inh | E coli Lon inh | Keap1-Nrf2 PPI | EBV gp42 block | RTF Ca sens act | RTF inh confirm
CC(C)(C(=O)N1CCC1(C)C(=O)Nc1ccccc1Br)c1ccccc1 (configuration not stated) | x | x | n | x | x | x | x
Cc1cc(/C=C2/C(=O)N(C)C(=S)N2C)ccc1N1CCCC1 | n | n | n | n | n | 32 | x
COc1ccccc1N(Cc1ccccc1)S(=O)(=O)c1cccc(C(=O)Nc2ncccc2C)c1 | n | n | n | n | x | n | x
O=C(COc1ccc(S(=O)(=O)N2CCOCC2)cc1)NC1CC1 | n | n | n | n | x | n | x
O=C(Nc1ccc2c(c1)OCO2)c1ccc2sc([C@H]3C[C@H](O)[C@@H](CO)O3)nc2c1 | x | x | n | x | x | x | x
O=C(NCc1nnc2c(C(F)(F)F)cc(Cl)cn12)c1ccc2c(c1)OCO2 | n | n | n | n | x | n | x
COc1ccc(CCC(=O)NNC(=O)c2ccccn2)cc1OC | n | n | n | n | x | n | x
CCCOc1ccccc1C1NC(=O)NC(C)=C1C(=O)OCCOC (configuration not stated) | n | 19 | n | n | n | n | n
COCCCC/C(=N\OCCN)c1ccc(C(F)(F)F)cc1 | n | 20! | n | n | n | n | n
COc1ccccc1C(C(C(=O)c1ccccc1)N1CCOCC1)N1CCOCC1 (configuration not stated) | n | n | n | n | x | n | x
CN(C)S(=O)(=O)c1ccc(NC(=O)N2CCN(c3ccccc3Cl)CC2)cc1 | n | 19 | n | n | n | n | n
CN=c1scc(-c2cccs2)n1/N=C/c1ccccc1O | n | 17 | n | n | n | n | n
CC(=O)Nc1ccc(-c2ccnc3c2CC(C)(C(=O)NCCc2ccccc2)O3)cc1 (configuration not stated) | x | x | n | x | x | x | x
CNc1ncnc2c1ncn2[C@H]1CN(Cc2ccc(-c3ccccc3)cc2)C[C@@H](CO)O1 | x | x | n | x | x | x | x
Cc1ccccc1Oc1ccc2c(c1)[C@@H]1C[C@H](N(C)C(=O)c3ccc(C#N)cc3)[C@H]([C@H](C)O)C(=O)N1CC2 | n | n | n | n | x | n | x
CCOc1ccc(CCNC(=O)COC(=O)c2oc3ccccc3c2COC)cc1OCC | n | n | n | n | x | n | x
CC(C)(C)OC(=O)N1CCN(C(c2ccnc3ccccc23)c2nnnn2-c2ccc3c(c2)OCCO3)CC1 (configuration not stated) | x | x | n | x | x | x | x
Cc1cc(Br)cn2c(Cc3cccc(F)c3)c(-c3ccc(F)cc3)nc12 | x | x | n | x | x | x | x
CCc1cc(C(=O)N/N=C/c2ccc(OC)cc2)c2ccccc2n1 | n | 18 | n | n | x | n | n
CCCc1c(O)nc(SC2CC(=O)N(c3ccc(OC)cc3)C2=O)[nH]c1=O (configuration not stated) | n | 17 | n | n | n | n | n
CCC1(C)Cc2c(C#N)c(N)sc(=S)c2CO1 (configuration not stated) | n | n | n | n | n | n | x
Cc1ccc(C2CC(c3ccc(NS(C)(=O)=O)cc3)=NN2C(=O)c2ccco2)cc1 (configuration not stated) | n | 20 | n | n | n | n | n
CCCNC(=O)C(Cc1cccc(OC)c1)NC(=O)c1ccc(C(C)(C)C)cc1 (configuration not stated) | n | n | n | n | x | n | x
